Screening results as filed in PubChem.
mHTT-CaM PPI inh: inhibitors of human mutant huntingtin-calmodulin interaction. P42858. AlphaScreen His-mHTT/GST-CaM binding, luminescence. inhibition, % at 15 µM. 190,000 tested, 3.6% active. AID 1671202
Pf apPOL block: Pf-apPOL DNA polymerase inhibition | Recombinant Pf-apPOL, molecular beacon fluorescence, 1.5 h | inhibition, % at 10 µM | 210,000 tested, 0.25% active | AID 1794808
Of the large screens only hits and unclear results are named; the others gave an inactive call. The entries come from a sample that favours hits as a whole. Rule as the data show it: active = inhibition above about 50%; inactive = the rest.

Cn1ccc2c(-c3ccccc3F)cc3c(c21)C1CCC3C1 (configuration not stated)	none
Cc1ncc(CO)c2cc(C(=O)Nc3cccc(Cl)c3)c(=O)oc12	none
COc1cc(/C=C2\C(=O)ON=C2C)cc(Br)c1OCc1ccc(C)cc1	mHTT-CaM PPI inh 70
CC(C)C[C@@H](CN=[N+]=[N-])N1CCN(CCc2ccccc2)CCC1=O	mHTT-CaM PPI inh 71
NC(=Nc1nc2ccccc2o1)NC(=O)c1ccco1	none
O=C(Nc1nc(-c2ccc(F)cc2)cs1)c1cc2ccccc2oc1=O	none
COc1ccccc1Nc1nc(-c2ccncc2)cs1	none
COc1cccc(CC(=O)Nc2ccn(-c3ccc(F)cc3F)n2)c1	none
CC(=O)N1CCCC2(C1)Nc1ccccc1NC2=NCc1ccccc1 (configuration not stated)	mHTT-CaM PPI inh 72
COc1ccc(-c2cc(-c3cc(C)ccc3O)[nH]n2)cc1	mHTT-CaM PPI inh 70
O=[N+]([O-])c1cc(C2SCCS2)ccc1Sc1ccc(Br)cc1	none (no result: mHTT-CaM PPI inh)
Cn1nc(C(=O)NCc2ccc3c(c2)OCO3)c2c1CCN(C(=O)C1CCCCC1)C2	mHTT-CaM PPI inh 72
O=C1C(=O)N(Cc2cccc(Cl)c2)c2ccccc21	mHTT-CaM PPI inh 93
Cc1ccc2[nH]cc(C(=O)O)c(=O)c2c1	none
O=C(c1ccc(OCC2CCCN2C(=O)C2CC2)cc1)N1CCOCC1 (configuration not stated)	none
COc1ccc(OC)c(C2=NOC(C(=O)Nc3ccc(F)cc3F)C2)c1 (configuration not stated)	none
Cc1noc(-c2cccc(C(F)(F)F)c2)c1C(=O)NCc1cccs1	none
Cc1ccc(C2Nc3ccc4ncccc4c3C3=C2C(=O)CCC3)cc1 (configuration not stated)	none
Cc1cccnc1NC(=O)Nc1ccc(F)cc1F	none
CCOC1=NS(=O)(=O)c2ccccc21	none
COc1ccc(C(C)NC(=O)CN(c2ccc([N+](=O)[O-])cc2)S(=O)(=O)c2ccccc2)cc1 (configuration not stated)	none
COc1ccc(C(=O)NC(Nc2ccc(Br)cc2)C(Cl)(Cl)Cl)cc1 (configuration not stated)	none
COc1ccccc1C1C=C(c2ccc(Br)cc2)Nc2ncnn21 (configuration not stated)	none
Cc1ccc(NC(=O)CN2CCC3(CC2)N=C(c2ccccc2)C(=O)N3)c(C)c1	mHTT-CaM PPI inh 56
COc1ccc(C=C2Oc3cc(C)c(CN4CCOCC4)c(O)c3C2=O)cc1	none
CCOc1ccc(NC(=O)N2CCC3(CC2)NC(=O)c2ccc(F)cc2N3C)cc1	none
Cc1ccc(NC(=O)N2CCCC(C)(C(=O)NCc3ccccc3)C2)c(Cl)c1 (configuration not stated)	none
O=C(CSc1ccc(-c2ccccn2)nn1)c1ccc([N+](=O)[O-])cc1	mHTT-CaM PPI inh 99.6
Cc1ccc2ccc(C(Nc3ccccn3)c3ccc(F)cc3)c(O)c2n1 (configuration not stated)	mHTT-CaM PPI inh 70.0
CC(C)(C)C1CC=C2C(C#N)=C(N)C(C#N)(C#N)C(CCc3ccccc3)C2C1 (configuration not stated)	mHTT-CaM PPI inh 65.0
Cc1nc2c(C(=O)NC3CCCCC3C)cnn2c(C)c1Cc1cccc(Cl)c1 (configuration not stated)	mHTT-CaM PPI inh 71
O=C(O)c1cccc(Nc2nc(-c3ccccn3)cs2)c1	mHTT-CaM PPI inh 96
O=C(c1cccc([N+](=O)[O-])c1)n1nnc2ccccc21	none
CCC(Br)C(=O)Nc1ccc2c(c1)OCO2 (configuration not stated)	none
Cc1cccc(N2C=C(C#N)S(=O)(=O)c3c(F)cccc32)c1C	none
O=C1/C(=C/c2cccnc2)CS/C1=C\c1cccnc1	none
O=C(O)CNC(=O)c1ccccc1	none
CCOc1ccc(NCC(O)Cn2c(C)c(C)c3ccccc32)cc1 (configuration not stated)	mHTT-CaM PPI inh 84
Cn1ccc2c(N(c3ccccc3)C3CCCCC3)cc3c(c21)C1CCC3O1 (configuration not stated)	none
Cc1c(C(=O)Nc2ccccn2)sc2nc(-c3ccccc3)cn12	none
CC(=O)N(C1=C(Nc2ccccc2)C(=O)c2ccccc2C1=O)c1ccccc1	mHTT-CaM PPI inh 54.6
CCOC(=O)N1CCN(Cc2cccs2)CC1	none
O=C(c1ccc(Br)cc1)N1CCC(n2c(-c3ccco3)nc3cccnc32)C1 (configuration not stated)	mHTT-CaM PPI inh 84
CCCN1CC=C2C(C#N)=C(N)C(C#N)(C#N)C(c3ccc(-c4ccccc4)cc3)C2C1 (configuration not stated)	mHTT-CaM PPI inh 63.0
Cc1ccccc1NS(=O)(=O)c1cc(Cl)ccc1Cl	none
Fc1cccc(Cl)c1C1Nc2cccc3cccc(c23)N1	none (no result: Pf apPOL block)
Cc1cc2ccccc2n1CCNS(=O)(=O)c1ccc(Br)cc1	none
COC(=O)C1=C(C(=O)OC)SC2(S1)C(C(=O)OC)=C(C(=O)OC)SC1=C2c2cc(OC)ccc2NC1(C)C	mHTT-CaM PPI inh 63 (no result: Pf apPOL block)
COc1cccc2cc(C(=O)Nc3ccc(Oc4ccc(Cl)cc4)cc3)c(=O)oc12	none
CC(C)c1ccc(CN2CC(C(=O)Nc3nc4ccccc4s3)CC2=O)cc1 (configuration not stated)	mHTT-CaM PPI inh 100
CC1CCC(NC(=O)C2c3ccccc3C(=O)N2Cc2ccc(F)cc2)CC1 (configuration not stated)	mHTT-CaM PPI inh 52.0
O=C(NCc1ccc(N2CCOCC2)nc1)c1c(F)cccc1Cl	none
N#CC1=C(N)N(c2cccc(Br)c2)C2=C(C(=O)CCC2)C1c1cccs1 (configuration not stated)	mHTT-CaM PPI inh 68
COc1cccc(C(=O)N2CCC(n3nc(-c4ccsc4)ccc3=O)CC2)c1	mHTT-CaM PPI inh 100
COc1ccccc1NC(=O)N1CC(C)C(c2nc(-c3ccccc3)no2)C1 (configuration not stated)	none
Cc1ccc(NC(=O)N2CCC3(CC2)Nc2cc(F)ccc2-n2cccc23)cc1	mHTT-CaM PPI inh 61.5
N#Cc1ccc(CN2CCCC(c3nc(-c4cccnc4)n[nH]3)C2)cc1 (configuration not stated)	none
Cc1ccc(NC(=O)Nc2ccc(Cl)cc2)cc1	none
CC(=O)NCCc1csc(C2CCN(C(=O)Nc3ccccc3Cl)CC2)n1	none
O=C(Nc1ccc2c(N3CCOCC3)ncnc2c1)c1cccc(F)c1	none
O=C(c1ccc(COc2ccc(F)cc2)o1)n1cccn1	none
COc1ccccc1OCC(=O)Nc1ccc(Nc2ccccc2)cc1	mHTT-CaM PPI inh 61
Cc1ccc(C)c(-c2coc(-c3ccc(N)cc3)n2)c1	mHTT-CaM PPI inh 53
OC(C#CC12CC3CC(CC(C3)C1)C2)c1cccnc1 (configuration not stated)	none
Cc1ccc(C(NC(=O)c2cnccn2)C(=O)Nc2ccc(C(C)C)cc2)cc1 (configuration not stated)	none
COc1ccc(N2CC(C(=O)NCc3cccnc3)CC2=O)cc1 (configuration not stated)	none
Cc1nc(Nc2ccccn2)sc1C(=O)N1CCN(c2ccccc2F)CC1	mHTT-CaM PPI inh 59
N#Cc1c(Sc2ccccc2)ncc2cc3ccccc3nc12	none
O=C(c1cccs1)N1CCCC1c1nc(-c2ccccc2)n[nH]1 (configuration not stated)	none
O=c1c(-c2ccccc2)coc2c3c(ccc12)OCN(C1CCS(=O)(=O)C1)C3 (configuration not stated)	none
CC(C)CC(=O)N1CCc2cn(C)c3cccc(c23)C1	none
Cc1cc(C)c2c(c1)[nH]c1nnc(SCC(=O)NCc3ccccc3)nc12	none
CC(NC(=O)C(C)N1C(=O)c2cccc([N+](=O)[O-])c2C1=O)c1ccccc1 (configuration not stated)	none
CCOC(=O)C1CCN(S(=O)(=O)N(C)C)CC1	none (no result: Pf apPOL block)
COC(=O)CCN(Cc1ccccc1)S(=O)(=O)c1ccccc1Br	none
Cc1c(Cl)cccc1NC(=O)CCN1CCN(C/C=C/c2ccccc2)CC1	mHTT-CaM PPI inh 50
